Columns and labels:
Test in all cases: PBM binding z-score (relative to random genomic background probes); higher = stronger binding; sequences stand for … in GC…GCGATTGACAGCGTAGAATGAAGG
[1] = system: RARb homodimer (NR concentration 270 nM)
How it was run: (§1)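 Scanned fluorescence from custom Agilent 4×180K protein-binding microarrays was regression-normalized. Binding z-scores use random background probes as reference. Ligand-free nuclear receptor dimers were incubated on the arrays for 1 h and detected with antibodies against each partner (one per run).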

[2] = system: RARg:RXRa (NR concentration 270 nM, RXRa partner concentration 90 nM)
How it was run: as §1

[3] = system: RARg homodimer (NR concentration 270 nM)
How it was run: as §1

[4] = system: RXRa DBDmut IVT, anti-RXR (DBD mutation: RXRa K156A/R161A, NR concentration 90 nM)
How it was run: as §1

[5] = system: RXRa homodimer (NR concentration 180 nM)
How it was run: as §1

[6] = system: THRa:RXRa (NR concentration 90 nM, RXRa partner concentration 90 nM)
How it was run: as §1

[7] = system: THRa homodimer (NR concentration 90 nM)
How it was run: as §1

[8] = system: VDR homodimer (NR concentration 270 nM)
How it was run: as §1

Sequence	PBM binding z-score [1]	PBM binding z-score [2]	PBM binding z-score [3]	PBM binding z-score [4]	PBM binding z-score [5]	PBM binding z-score [6]	PBM binding z-score [7]	PBM binding z-score [8]
CCTTACGGGTCACTGACAGGTTATAACATTTGGA	3.33	5.87	4.56	1.78	5.31	3.12	0.436	1.21
TCTATTAGGTGATTAGGGCAACCGAAACAGCGGA	1.1	1.09	1.02	0.665	0.927	1.24	0.68	0.277
AGTATGAGGTTATTAAGATCAGGGAATTGCGGTC	1.18	1.27	1.09	2.07	1.53	2.27	1.05	1.41
ATCGTAAGGTCGAAGGTGAGTATACCCACCCGAA	1.59	2.97	2.44	1.58	3.4	2.98	1.59	0.909
TCGAGTAGGTTAGTCGGGGCATTCAGCCAACATA	0.309	-0.257	-0.115	0.217	-0.227	0.885	-0.0985	0.0153
CTTCCAAGGTGAACAAGGTCGTTGATTACTATTC	2.18	1.8	1.62	1.57	1.69	3.41	2.03	2.34
CGTCCAAGGTCATAGGAGGTCAGTGCAGACAGAT	4.94	6.63	6.9	4	6.32	5.34	2.96	4.88
ATCAAAAGGTCGTGAGGTGAGTATACAGAAAGGC	3.41	4.87	4.4	1.25	5.51	3.49	1.89	1.49
CCTCGGAGGACAACAGGAGGTCAGAGGTGCCAGA	3.4	3.47	3.16	-0.191	2.1	2.88	0.822	1.13
TCTGCTAGATCAACGATGGTCAGCTAATCTGCTA	-0.588	-0.514	-0.512	-0.127	-0.276	-0.945	-1.71	-1.45
ATCTCTAGGTATAGATAGTTCAGTGAATGCAAAT	0.907	0.662	0.781	0.321	0.447	0.433	-0.135	0.864
CAAACTAGGTCAAAGGGCAAAGTCGAGCCAACCA	3.81	6.04	5.28	1.76	7.35	3.56	0.847	1.06
CCCAGTTGGTCAAGGTCACACACGCTATAGGTAC	4.34	4.75	4.74	2.13	4.74	4.16	4.46	4.2
ATCGAAAGGTCGACGAGGTGGGTATACACCGTTT	2.71	4.03	3.85	0.746	4.17	2.51	-0.214	0.638
CGAACTAGGTCATCCAGGACAGTGAGTACATTGA	3.03	4.04	5.08	2.58	3.02	3.65	2.14	4.1
CCGAGTAGGATATGGGGCATTCAGGCAACGGTGA	0.223	-0.15	0.00405	-0.637	0.133	0.16	0.0622	-0.318
CCTATTAATTGACCATAAGGGCAACCGAAGCTCG	1.91	0.926	1.1	0.931	0.841	1.63	1.81	1.85
GTATATAGGTAATACAAGGTGAAAGTCCGATTGT	1.06	0.647	0.697	0.401	0.751	4.18	1.48	0.367
ATCTCTAGGTAAGCAAGTTCAGTGAATGCCGAAC	1.09	0.455	0.778	0.62	0.3	0.771	0.165	2.32
CCTACTGGGCCACGATAGGTCATTGATTCAGTGA	2.93	2.17	2.17	-0.409	1.92	2	-0.0133	0.0413
CGAACGAGGGCATGAGTTGATGGCAAATGCCGAT	0.659	1.25	1.6	2.05	0.973	1.08	-0.389	1.31
TTTTGTAGATCAAAGGTTAAGAAAGCCGAAGCCT	1.49	1.74	0.912	-0.536	3.39	1.3	-0.617	-0.0263
CAAACTAGGTAAAGGTCAAAGTCGGTTTGTGCCA	4.92	6.24	5.71	2.3	6.98	3.87	1.05	2.8
TTACTAAGGTGAGCTGAGGTCGTTGATCCAACTC	1.96	1.39	1.38	0.464	1.52	4.79	2.51	2.32
TCTACTTGGTCAAAGGTCACACACTCGAAATGCG	5.11	7.2	6.3	2.19	8.15	4.24	2.7	2.68
TATACAGGGTCAAAGACCAGAGTACGAATGTCGA	2.94	5.15	4.53	2.82	5.89	3.2	0.651	2.81

Sequence	PBM binding z-score [1]	PBM binding z-score [2]	PBM binding z-score [3]	PBM binding z-score [4]	PBM binding z-score [5]	PBM binding z-score [6]	PBM binding z-score [7]	PBM binding z-score [8]
TGGAGTAGGTTACCAATGGGGCATTCAGCTTTCT	1.16	1.4	0.805	-0.418	0.605	0.403	-0.198	-0.00533
ATCGAACGGTCGTGAGGTGAGTATACAGAAAGGC	0.679	0.948	1.19	-0.665	0.53	1.48	0.666	-0.261
ATATGTAGGTTACATCCGGGTAATTCAGGCTATG	0.673	1.08	1.06	0.788	0.887	2.3	0.727	0.278
ATATGTAGGTTAGCTGGGGTTATTCAGACTAGGC	1.42	1.54	0.961	0.972	2.43	4.32	1.11	1.65
ACTAGTTGGTCAGCTGAGGCCACACACAATTCGG	1.35	0.493	1.14	0.0642	0.0882	3.64	1.45	0.0276
ACTAGTCGGTCAGCTGAGGTCACACACAATTCGG	4.94	4.99	5.76	1.43	4.35	5.27	5.28	3.97
CCAGACAGGCGAGAAGGTAACTCAGCCTCGATTA	-0.738	-0.546	-0.427	-0.382	-0.473	-0.499	-0.402	-0.366
TAGCGTAGGTCATTCAGGGGCCAGTATAGAAAGC	3.37	6.52	5.07	1.79	3.93	3.56	-0.427	1.25
AGAACTAGGGCACGCTGAGTTGATAGCAGAGTAG	0.535	0.967	1.49	-0.125	0.504	0.309	-0.568	0.21
GCGACTGGGGCAAGGCAGGTTACCATAAGGTTGG	1.16	0.436	0.635	-1.16	0.144	2.41	0.0224	-0.42
TCTAGTAGGTTAGTCGGGGCATTCAGCCAACATA	1.04	0.36	0.358	1.33	0.381	1.4	0.765	1.14
ATCGAAAGGTCGCCGAGGTGAGTATACACCGTTT	3.6	4.9	5.02	1.78	5.24	4.1	1.17	1.53
GTACCAAGGTGAATATGTCGTTGATGAGTAGGCG	0.432	0.746	0.888	-0.0689	0.5	1.34	0.837	0.112
ATCTCTAGGTAAAGATATTTCAGTGAATGCAAAT	-0.275	0.202	0.289	-0.0383	0.125	0.524	0.252	-0.0481
TCTTGTAGATCAGCAGGTTAACAAAGCTGGCCAA	0.38	0.348	-0.352	0.44	0.609	0.517	-0.468	-0.328
CCTACTGGGCCAAAAAGGTCATTAATGCCGATAA	4.32	4.16	3.68	0.627	4.26	2.91	0.449	2.2
TCTAGGTGGTCAAAGGTCACACACTCGAAATGCG	5.07	7.33	6.07	1.85	8.65	4.41	1.74	2.4
ATCTCTAGGTAAAAGTGCAGTGAATCCCGAGGAT	0.183	0.363	0.23	-0.0923	0.454	0.235	-0.373	0.138
GCTAGTTGGTCAGTAAAAGGCCACACACCGGTCG	1.83	0.944	0.676	-0.169	0.227	0.0278	-0.175	-0.584
GGATATAGGTAATACAAGGTGAAAGTCCGATTGT	1.38	0.879	0.935	0.283	0.977	4.46	1.64	0.913
CGAACTAGGTCAAGCACAGTGAATCTCCGCACGC	2.96	4.27	4.61	1.82	2.84	2.72	1.27	0.357
CCTAACGGGTCACTCCAGGTTATAGCATCGGAGT	2.75	3.8	3.98	1.23	3.26	4.85	0.619	1.5
GCGACTGGGGCATCAGCAGGTTGCCATAACTTAA	0.046	-0.0231	-0.244	-0.343	-0.273	-0.00785	-0.582	-0.425
TCTTGTAGCTCAACAGGAGGTTAAGAAAGATCGA	-0.0225	0.173	0.0214	-0.206	0.559	0.491	-1.06	-0.327
CCTAGCAGGCCAGGGTCGCTCAAGCATTTCGCTT	0.411	0.213	-0.184	-0.345	0.948	1.23	-0.279	-0.195
CCTACTGGGTCATCAGGTCATTGATATCAACGTT	4.25	5.07	5	2.14	4.38	3.97	3.17	3.06

Reference: the supplement of paper PMC6555819
